In paper PMC7862700, “An all-to-all approach to the identification of sequence-specific readers for epigenetic DNA modifications on cytosine”:

Tests used:
Test in all cases: DAPPL (digital affinity profiling via proximity ligation, sequencing); 10 mM Tris-HCl pH 7.5, 50 mM NaCl, 1 mM DTT, 4% glycerol, room temperature, 30 min; GST-TFs on glutathione beads, 16-mer random dsDNA library, 0.1% formaldehyde crosslink after washing; high values mean tight binding
FEV = target: T1, FEV (Homo sapiens, UniProt Q99581 1-238); conditions: protein: recombinant; tags: N-terminal GST; dsDNA, one strand shown
T1 sequence: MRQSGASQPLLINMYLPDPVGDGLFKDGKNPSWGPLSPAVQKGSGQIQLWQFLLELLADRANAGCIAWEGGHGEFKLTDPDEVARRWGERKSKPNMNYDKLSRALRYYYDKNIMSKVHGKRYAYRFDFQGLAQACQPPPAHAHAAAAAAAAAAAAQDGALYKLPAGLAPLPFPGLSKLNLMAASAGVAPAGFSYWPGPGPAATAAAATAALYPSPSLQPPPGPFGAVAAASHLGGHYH
Outline: (§1)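 Binding signal is given per hexamer as its read frequency for a factor divided by its frequency in the tag-only sample. GST-fused human transcription factors were expressed in yeast, captured on glutathione beads, barcoded with DNA and pooled with that sample, then incubated with 200 nmole of a 16-mer random double-stranded DNA library in Tris/NaCl/DTT/glycerol buffer for 30 min at room temperature. The pools were then washed, crosslinked, proximity-ligated, amplified by PCR and sequenced on an Illumina NextSeq500.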

ETV5 = ETV5 (Homo sapiens, UniProt P41161 1-510); conditions: protein: recombinant; tags: N-terminal GST; dsDNA, one strand shown
Outline: as §1

HSF1 = HSF1 (Homo sapiens, UniProt Q00613 1-529); conditions: protein: recombinant; tags: N-terminal GST; chain copies: 3; dsDNA, one strand shown
Outline: as §1

SPIC = target: T2, SPIC (Homo sapiens, UniProt Q8N5J4 1-248); conditions: protein: recombinant; tags: N-terminal GST; dsDNA, one strand shown
T2 sequence: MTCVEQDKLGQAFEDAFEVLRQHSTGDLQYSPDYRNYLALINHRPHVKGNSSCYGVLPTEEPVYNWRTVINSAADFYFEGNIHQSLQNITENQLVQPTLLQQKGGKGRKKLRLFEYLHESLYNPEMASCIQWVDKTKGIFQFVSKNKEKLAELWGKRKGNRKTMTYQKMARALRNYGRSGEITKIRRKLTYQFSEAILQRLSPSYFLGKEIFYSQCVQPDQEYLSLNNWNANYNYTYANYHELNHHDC
Outline: as §1

ELF4 = ELF4 (Homo sapiens, UniProt Q99607 1-663); conditions: protein: recombinant; tags: N-terminal GST; dsDNA, one strand shown
Outline: as §1

ELK4 = target: T3, ELK4 (Homo sapiens, UniProt P28324-2 1-405); conditions: protein: recombinant; tags: N-terminal GST; dsDNA, one strand shown
T3 sequence: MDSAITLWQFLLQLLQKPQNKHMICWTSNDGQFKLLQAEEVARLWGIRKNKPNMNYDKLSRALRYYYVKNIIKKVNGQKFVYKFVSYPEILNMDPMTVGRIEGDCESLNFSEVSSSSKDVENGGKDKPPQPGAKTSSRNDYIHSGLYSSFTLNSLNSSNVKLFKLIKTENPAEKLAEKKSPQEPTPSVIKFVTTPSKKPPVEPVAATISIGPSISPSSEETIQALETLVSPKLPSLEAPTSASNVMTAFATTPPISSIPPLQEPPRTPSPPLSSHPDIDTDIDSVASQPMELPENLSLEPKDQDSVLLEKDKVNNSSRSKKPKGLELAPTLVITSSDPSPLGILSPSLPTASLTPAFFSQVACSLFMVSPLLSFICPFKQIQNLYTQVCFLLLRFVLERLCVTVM
Outline: as §1

ETV2 = target: T4, ETV2 (Homo sapiens, UniProt O00321 1-342); conditions: protein: recombinant; tags: N-terminal GST; dsDNA, one strand shown
T4 sequence: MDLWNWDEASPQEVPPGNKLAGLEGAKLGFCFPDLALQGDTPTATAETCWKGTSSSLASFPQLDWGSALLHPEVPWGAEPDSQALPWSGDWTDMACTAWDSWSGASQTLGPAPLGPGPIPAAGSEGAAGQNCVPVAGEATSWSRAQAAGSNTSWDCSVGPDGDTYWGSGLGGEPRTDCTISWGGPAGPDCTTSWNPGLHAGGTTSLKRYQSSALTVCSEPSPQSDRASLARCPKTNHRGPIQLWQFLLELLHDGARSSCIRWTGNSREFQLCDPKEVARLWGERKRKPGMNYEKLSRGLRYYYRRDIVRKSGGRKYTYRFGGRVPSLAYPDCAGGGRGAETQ
Outline: as §1

ELF3 = target: T5, ELF3 (Homo sapiens, UniProt P78545 1-371); conditions: protein: recombinant; tags: N-terminal GST; dsDNA, one strand shown
T5 sequence: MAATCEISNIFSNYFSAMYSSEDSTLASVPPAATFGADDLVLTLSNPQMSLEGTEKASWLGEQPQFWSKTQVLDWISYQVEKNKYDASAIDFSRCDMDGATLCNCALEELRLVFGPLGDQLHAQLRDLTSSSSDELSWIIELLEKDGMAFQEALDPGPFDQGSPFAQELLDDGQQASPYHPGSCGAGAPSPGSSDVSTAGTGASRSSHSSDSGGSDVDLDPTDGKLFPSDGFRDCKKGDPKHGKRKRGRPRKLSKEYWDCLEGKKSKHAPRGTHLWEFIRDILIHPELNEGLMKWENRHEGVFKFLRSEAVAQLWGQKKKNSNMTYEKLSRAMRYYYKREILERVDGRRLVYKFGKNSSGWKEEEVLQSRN
Outline: as §1

CRX = CRX (Homo sapiens, UniProt O43186 1-299); conditions: protein: recombinant; tags: N-terminal GST; dsDNA, one strand shown
Outline: as §1

ETV1 = ETV1 (Homo sapiens, UniProt P50549 1-477); conditions: protein: recombinant; tags: N-terminal GST; dsDNA, one strand shown
Outline: as §1

Chain of CRX (O43186 whole entry): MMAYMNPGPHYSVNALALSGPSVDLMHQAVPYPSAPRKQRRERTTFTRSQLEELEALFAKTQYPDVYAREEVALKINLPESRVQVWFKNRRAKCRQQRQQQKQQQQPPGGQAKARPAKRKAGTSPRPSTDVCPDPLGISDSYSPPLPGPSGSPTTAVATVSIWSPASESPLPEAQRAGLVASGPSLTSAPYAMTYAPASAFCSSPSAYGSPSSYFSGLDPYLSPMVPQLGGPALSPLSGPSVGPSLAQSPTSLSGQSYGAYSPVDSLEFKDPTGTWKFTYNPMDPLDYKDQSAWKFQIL
Chain of HSF1 (Q00613 whole entry): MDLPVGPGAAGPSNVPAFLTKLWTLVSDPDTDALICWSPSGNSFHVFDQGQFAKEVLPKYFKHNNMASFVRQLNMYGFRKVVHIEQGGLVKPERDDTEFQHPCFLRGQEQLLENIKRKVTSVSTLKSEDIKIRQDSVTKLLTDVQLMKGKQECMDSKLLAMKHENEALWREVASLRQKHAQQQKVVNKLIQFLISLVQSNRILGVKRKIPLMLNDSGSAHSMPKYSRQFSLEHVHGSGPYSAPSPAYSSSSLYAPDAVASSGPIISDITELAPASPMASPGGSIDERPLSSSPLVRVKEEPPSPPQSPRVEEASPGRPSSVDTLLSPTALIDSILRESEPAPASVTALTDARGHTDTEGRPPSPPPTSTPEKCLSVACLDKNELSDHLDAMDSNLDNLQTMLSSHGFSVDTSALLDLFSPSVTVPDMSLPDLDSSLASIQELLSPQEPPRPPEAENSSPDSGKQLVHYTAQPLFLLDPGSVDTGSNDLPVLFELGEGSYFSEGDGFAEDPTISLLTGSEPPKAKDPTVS
Chain of ELF4 (Q99607 whole entry): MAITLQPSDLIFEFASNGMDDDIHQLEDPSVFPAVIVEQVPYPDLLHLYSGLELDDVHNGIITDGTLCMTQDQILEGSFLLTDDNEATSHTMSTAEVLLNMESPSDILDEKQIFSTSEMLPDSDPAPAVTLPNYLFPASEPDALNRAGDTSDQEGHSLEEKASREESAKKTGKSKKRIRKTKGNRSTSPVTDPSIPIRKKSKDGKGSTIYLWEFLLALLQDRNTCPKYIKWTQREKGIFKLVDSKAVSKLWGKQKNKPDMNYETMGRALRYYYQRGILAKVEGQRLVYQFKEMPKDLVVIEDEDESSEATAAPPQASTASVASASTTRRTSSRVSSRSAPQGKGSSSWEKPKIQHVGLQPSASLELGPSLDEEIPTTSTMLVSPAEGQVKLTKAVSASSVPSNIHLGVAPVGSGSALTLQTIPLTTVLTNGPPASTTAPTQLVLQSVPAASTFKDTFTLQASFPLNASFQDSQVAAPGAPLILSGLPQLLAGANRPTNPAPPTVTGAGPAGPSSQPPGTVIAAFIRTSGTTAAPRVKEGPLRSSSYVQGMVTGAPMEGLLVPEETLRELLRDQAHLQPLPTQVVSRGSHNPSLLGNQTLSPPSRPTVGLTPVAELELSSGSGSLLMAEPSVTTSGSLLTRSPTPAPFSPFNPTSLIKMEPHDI
Chain of ETV5 (P41161 whole entry): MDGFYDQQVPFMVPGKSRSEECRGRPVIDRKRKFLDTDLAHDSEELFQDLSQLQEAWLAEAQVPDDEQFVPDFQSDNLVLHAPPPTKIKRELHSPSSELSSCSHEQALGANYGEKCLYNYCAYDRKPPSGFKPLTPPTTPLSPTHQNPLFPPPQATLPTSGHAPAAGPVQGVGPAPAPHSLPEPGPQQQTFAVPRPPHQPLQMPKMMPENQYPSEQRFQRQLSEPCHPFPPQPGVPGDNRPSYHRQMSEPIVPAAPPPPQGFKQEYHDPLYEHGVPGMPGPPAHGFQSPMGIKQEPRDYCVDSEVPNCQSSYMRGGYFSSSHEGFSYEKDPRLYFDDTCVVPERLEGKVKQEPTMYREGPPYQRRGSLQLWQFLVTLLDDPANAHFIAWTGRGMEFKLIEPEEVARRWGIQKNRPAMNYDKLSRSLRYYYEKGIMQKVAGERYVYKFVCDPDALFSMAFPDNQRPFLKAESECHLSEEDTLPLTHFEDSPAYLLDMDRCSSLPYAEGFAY
Chain of ETV1 (P50549 whole entry): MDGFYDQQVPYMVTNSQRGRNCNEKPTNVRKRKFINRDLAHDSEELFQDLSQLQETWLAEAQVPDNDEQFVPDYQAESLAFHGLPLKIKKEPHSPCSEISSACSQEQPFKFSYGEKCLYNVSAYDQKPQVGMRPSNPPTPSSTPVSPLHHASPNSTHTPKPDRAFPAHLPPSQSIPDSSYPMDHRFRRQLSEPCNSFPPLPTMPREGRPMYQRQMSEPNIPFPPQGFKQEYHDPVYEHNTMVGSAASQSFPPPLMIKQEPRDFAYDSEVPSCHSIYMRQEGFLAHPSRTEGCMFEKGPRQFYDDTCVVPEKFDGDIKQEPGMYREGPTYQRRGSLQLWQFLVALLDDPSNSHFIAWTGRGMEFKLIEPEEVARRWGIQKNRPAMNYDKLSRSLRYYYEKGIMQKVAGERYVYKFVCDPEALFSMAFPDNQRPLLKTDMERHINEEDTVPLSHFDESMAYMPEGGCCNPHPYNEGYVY

Sequence: TTGCAC
- binding signal (FEV): 1.24 fold enrichment (6-mer frequency, TF over GST control)
- binding signal (ETV5): 1.24 fold enrichment (6-mer frequency, TF over GST control)
- binding signal (HSF1): 1.1 fold enrichment (6-mer frequency, TF over GST control)
- binding signal (SPIC): 1.07 fold enrichment (6-mer frequency, TF over GST control)
- binding signal (ELF4): 1.31 fold enrichment (6-mer frequency, TF over GST control)
- binding signal (ELK4): 1.31 fold enrichment (6-mer frequency, TF over GST control)
- binding signal (ETV2): 1.22 fold enrichment (6-mer frequency, TF over GST control)
- binding signal (ELF3): 1.23 fold enrichment (6-mer frequency, TF over GST control)
- binding signal (CRX): 1.11 fold enrichment (6-mer frequency, TF over GST control)
- binding signal (ETV1): 1.22 fold enrichment (6-mer frequency, TF over GST control)

Sequence: CTACCC
- binding signal (FEV): 1.26 fold enrichment (6-mer frequency, TF over GST control)
- binding signal (ETV5): 1.28 fold enrichment (6-mer frequency, TF over GST control)
- binding signal (HSF1): 1.04 fold enrichment (6-mer frequency, TF over GST control)
- binding signal (SPIC): 1.47 fold enrichment (6-mer frequency, TF over GST control)
- binding signal (ELF4): 1.36 fold enrichment (6-mer frequency, TF over GST control)
- binding signal (ELK4): 1.23 fold enrichment (6-mer frequency, TF over GST control)
- binding signal (ETV2): 1.29 fold enrichment (6-mer frequency, TF over GST control)
- binding signal (ELF3): 1.3 fold enrichment (6-mer frequency, TF over GST control)
- binding signal (CRX): 1.08 fold enrichment (6-mer frequency, TF over GST control)
- binding signal (ETV1): 1.26 fold enrichment (6-mer frequency, TF over GST control)

Sequence: TATATG
- binding signal (FEV): 1.33 fold enrichment (6-mer frequency, TF over GST control)
- binding signal (ETV5): 1.34 fold enrichment (6-mer frequency, TF over GST control)
- binding signal (HSF1): 1.28 fold enrichment (6-mer frequency, TF over GST control)
- binding signal (SPIC): 1.47 fold enrichment (6-mer frequency, TF over GST control)
- binding signal (ELF4): 1.31 fold enrichment (6-mer frequency, TF over GST control)
- binding signal (ELK4): 1.65 fold enrichment (6-mer frequency, TF over GST control)
- binding signal (ETV2): 1.25 fold enrichment (6-mer frequency, TF over GST control)
- binding signal (ELF3): 1.46 fold enrichment (6-mer frequency, TF over GST control)
- binding signal (CRX): 1.44 fold enrichment (6-mer frequency, TF over GST control)
- binding signal (ETV1): 1.33 fold enrichment (6-mer frequency, TF over GST control)

Sequence: CTCGGC
- binding signal (FEV): 1.29 fold enrichment (6-mer frequency, TF over GST control)
- binding signal (ETV5): 1.41 fold enrichment (6-mer frequency, TF over GST control)
- binding signal (HSF1): 1.31 fold enrichment (6-mer frequency, TF over GST control)
- binding signal (SPIC): 1.26 fold enrichment (6-mer frequency, TF over GST control)
- binding signal (ELF4): 1.56 fold enrichment (6-mer frequency, TF over GST control)
- binding signal (ELK4): 1.39 fold enrichment (6-mer frequency, TF over GST control)
- binding signal (ETV2): 1.34 fold enrichment (6-mer frequency, TF over GST control)
- binding signal (ELF3): 1.52 fold enrichment (6-mer frequency, TF over GST control)
- binding signal (CRX): 1.13 fold enrichment (6-mer frequency, TF over GST control)
- binding signal (ETV1): 1.54 fold enrichment (6-mer frequency, TF over GST control)

Sequence: ACCTCC
- binding signal (FEV): 1.42 fold enrichment (6-mer frequency, TF over GST control)
- binding signal (ETV5): 1.43 fold enrichment (6-mer frequency, TF over GST control)
- binding signal (HSF1): 1.11 fold enrichment (6-mer frequency, TF over GST control)
- binding signal (SPIC): 1.45 fold enrichment (6-mer frequency, TF over GST control)
- binding signal (ELF4): 1.44 fold enrichment (6-mer frequency, TF over GST control)
- binding signal (ELK4): 1.45 fold enrichment (6-mer frequency, TF over GST control)
- binding signal (ETV2): 1.4 fold enrichment (6-mer frequency, TF over GST control)
- binding signal (ELF3): 1.14 fold enrichment (6-mer frequency, TF over GST control)
- binding signal (CRX): 1.08 fold enrichment (6-mer frequency, TF over GST control)
- binding signal (ETV1): 1.4 fold enrichment (6-mer frequency, TF over GST control)

Sequence: CGAACA
- binding signal (FEV): 1.06 fold enrichment (6-mer frequency, TF over GST control)
- binding signal (ETV5): 1.14 fold enrichment (6-mer frequency, TF over GST control)
- binding signal (HSF1): 1.76 fold enrichment (6-mer frequency, TF over GST control)
- binding signal (SPIC): 1.11 fold enrichment (6-mer frequency, TF over GST control)
- binding signal (ELF4): 1.19 fold enrichment (6-mer frequency, TF over GST control)
- binding signal (ELK4): 1.17 fold enrichment (6-mer frequency, TF over GST control)
- binding signal (ETV2): 1.22 fold enrichment (6-mer frequency, TF over GST control)
- binding signal (ELF3): 1.2 fold enrichment (6-mer frequency, TF over GST control)
- binding signal (CRX): 1.1 fold enrichment (6-mer frequency, TF over GST control)
- binding signal (ETV1): 1.1 fold enrichment (6-mer frequency, TF over GST control)

Sequence: TTGCGG
- binding signal (FEV): 1.19 fold enrichment (6-mer frequency, TF over GST control)
- binding signal (ETV5): 1.36 fold enrichment (6-mer frequency, TF over GST control)
- binding signal (HSF1): 1.04 fold enrichment (6-mer frequency, TF over GST control)
- binding signal (SPIC): 1.47 fold enrichment (6-mer frequency, TF over GST control)
- binding signal (ELF4): 1.3 fold enrichment (6-mer frequency, TF over GST control)
- binding signal (ELK4): 1.2 fold enrichment (6-mer frequency, TF over GST control)
- binding signal (ETV2): 1.31 fold enrichment (6-mer frequency, TF over GST control)
- binding signal (ELF3): 1.42 fold enrichment (6-mer frequency, TF over GST control)
- binding signal (CRX): 1.05 fold enrichment (6-mer frequency, TF over GST control)
- binding signal (ETV1): 1.27 fold enrichment (6-mer frequency, TF over GST control)
